According to PubChem BioAssay (NCATS):
Results filed as inconclusive are left out. Calls of active or inactive are those of the source. The call rests on the fitted dose curve; in most records, active means well fitted cell-killing curve with a large enough effect; inconclusive means small, poorly fitted or top-dose-only effect, or effect the other way; inactive means flat fitted curve, though single readings scatter.

Experiments:
Assay in all cases: Primary qHTS to identify gynecologic anti-cancer compounds using libraries of approved drugs and bioactive compounds (AID 1345084); further: nearly all actives have a fitted effect of over 55% in size
C33A = details: Gynecologic cancer cell panel viability, ATPlite luminescence, 48 h; series mostly up to 57.5 µM
Summary of the method: (§1)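 Measured: luminescence after ATPlite addition (15 min, RT). Exposure: 48 h, 37 C, 5% CO2.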

CAOV3 = details: Gynecologic cancer cell panel viability, ATPlite luminescence, 48 h; series mostly up to 57.5 µM
Summary of the method: as §1

CASKI = details: Gynecologic cancer cell panel viability, ATPlite luminescence, 48 h; series mostly up to 57.5 µM
Summary of the method: as §1

Es-2 = details: Gynecologic cancer cell panel viability, ATPlite luminescence, 48 h; series mostly up to 57.5 µM
Summary of the method: as §1

HeLa = details: Gynecologic cancer cell panel viability, ATPlite luminescence, 48 h; series mostly up to 57.5 µM
Summary of the method: as §1

Hek293T = details: Gynecologic cancer cell panel viability, ATPlite luminescence, 48 h, control line for the selectivity index; series mostly up to 57.5 µM
Summary of the method: as §1

JEG-3 = details: Gynecologic cancer cell panel viability, ATPlite luminescence, 48 h; series mostly up to 57.5 µM
Summary of the method: as §1

OV90 = details: Gynecologic cancer cell panel viability, ATPlite luminescence, 48 h; series mostly up to 57.5 µM
Summary of the method: as §1

PA-1 = details: Gynecologic cancer cell panel viability, ATPlite luminescence, 48 h; series mostly up to 57.5 µM
Summary of the method: as §1

Tov-21-G = details: Gynecologic cancer cell panel viability, ATPlite luminescence, 48 h; series mostly up to 57.5 µM
Summary of the method: as §1

Tov112D = details: Gynecologic cancer cell panel viability, ATPlite luminescence, 48 h; series mostly up to 57.5 µM
Summary of the method: as §1
On the % scale 0 is the no-effect control and ±100 the full control effect.

C/C=C/C=C/C=C/C(=O)OC1C=C2C(O)OC(=O)[C@]2(O)[C@@]2(C)CCCC(C)(C)[C@H]12 (stereo partly specified)
inactive: Potency (C33A) | Potency (CAOV3) | outcome (CASKI) | Potency (Es-2) | Potency (HeLa) | Potency (Hek293T) | Potency (JEG-3) | Potency (OV90) | Potency (PA-1) | Potency (Tov-21-G) | Potency (Tov112D)

C=CCc1ccc(O[C@@H]2O[C@H](CO)[C@@H](O)[C@H](O)[C@H]2O)c(O[C@@H]2O[C@H](CO)[C@@H](O)[C@H](O)[C@H]2O)c1
inactive: Potency (C33A) | Potency (CAOV3) | outcome (CASKI) | Potency (Es-2) | Potency (HeLa) | Potency (Hek293T) | Potency (JEG-3) | Potency (OV90) | Potency (PA-1) | Potency (Tov-21-G) | Potency (Tov112D)

COc1c(-c2ccc(O)cc2)cc(OC)c2c1oc1cc(O)c(OC3OC(CO)C(O)C3O)cc12 (stereo unspecified)
inactive: Potency (C33A) | Potency (CAOV3) | outcome (CASKI) | Potency (Es-2) | Potency (HeLa) | Potency (Hek293T) | Potency (JEG-3) | Potency (OV90) | Potency (PA-1) | Potency (Tov-21-G) | Potency (Tov112D)

COCCN1CCC(C(=O)NO)(S(=O)(=O)c2ccc(Oc3ccc(OC(F)(F)F)cc3)cc2)CC1
inactive: Potency (C33A) | Potency (CAOV3) | outcome (CASKI) | Potency (Es-2) | Potency (HeLa) | Potency (Hek293T) | Potency (JEG-3) | Potency (OV90) | Potency (PA-1) | Potency (Tov-21-G) | Potency (Tov112D)

C[C@]1(O)CC[C@@H]2C(C(=O)O)=CO[C@@H](O[C@@H]3O[C@H](CO)[C@@H](O)[C@H](O)[C@H]3O)[C@@H]21
inactive: Potency (C33A) | Potency (CAOV3) | outcome (CASKI) | Potency (Es-2) | Potency (HeLa) | Potency (Hek293T) | Potency (JEG-3) | Potency (OV90) | Potency (PA-1) | Potency (Tov-21-G) | Potency (Tov112D)

CC[C@@H]1[C@H]2CCCCN3C(=O)C[C@H]([C@@H]4[C@H]1OC(=O)[C@H]4C)[C@@H]23
inactive: Potency (C33A) | Potency (CAOV3) | outcome (CASKI) | Potency (Es-2) | Potency (HeLa) | Potency (Hek293T) | Potency (JEG-3) | Potency (OV90) | Potency (PA-1) | Potency (Tov-21-G) | Potency (Tov112D)

COc1ccc(OC)c(C2C(C#N)=C(N)Oc3n[nH]c(-c4ccc5ccccc5c4)c32)c1 (stereo unspecified)
inactive: Potency (C33A) | Potency (CAOV3) | outcome (CASKI) | Potency (Es-2) | Potency (HeLa) | Potency (Hek293T) | Potency (JEG-3) | Potency (OV90) | Potency (PA-1) | Potency (Tov-21-G) | Potency (Tov112D)

CCCCOc1nc(N)c2c(n1)N(Cc1cccc(CN3CCCC3)c1)CC(=O)N2
inactive: Potency (C33A) | Potency (CAOV3) | outcome (CASKI) | Potency (Es-2) | Potency (HeLa) | Potency (Hek293T) | Potency (JEG-3) | Potency (OV90) | Potency (PA-1) | Potency (Tov-21-G) | Potency (Tov112D)

C/C=C(/C)C(=O)OC1C2OC2C2(CO2)C2C3OC(=O)C(C)C3CCC12C (stereo unspecified)
inactive: Potency (C33A) | Potency (CAOV3) | outcome (CASKI) | Potency (Es-2) | Potency (HeLa) | Potency (Hek293T) | Potency (JEG-3) | Potency (OV90) | Potency (PA-1) | Potency (Tov-21-G) | Potency (Tov112D)

C=CC(C)(O)C1CC2C3(C)CCCC(C)(C)C3C(O)C(O)C2(C)O1 (stereo unspecified)
inactive: Potency (C33A) | Potency (CAOV3) | outcome (CASKI) | Potency (Es-2) | Potency (HeLa) | Potency (Hek293T) | Potency (JEG-3) | Potency (OV90) | Potency (PA-1) | Potency (Tov-21-G) | Potency (Tov112D)

C/C=C(\C)C1C(C)=CC2CCC(OS(=O)(=O)O)C(C)C2C1/C=C/C=C/C(=O)O (stereo unspecified)
inactive: Potency (C33A) | Potency (CAOV3) | outcome (CASKI) | Potency (Es-2) | Potency (HeLa) | Potency (Hek293T) | Potency (JEG-3) | Potency (OV90) | Potency (PA-1) | Potency (Tov-21-G) | Potency (Tov112D)

COc1ccc(C2COc3cc(O)ccc3C2)c(O)c1OC (stereo unspecified)
inactive: Potency (C33A) | Potency (CAOV3) | outcome (CASKI) | Potency (Es-2) | Potency (HeLa) | Potency (Hek293T) | Potency (JEG-3) | Potency (OV90) | Potency (PA-1) | Potency (Tov-21-G) | Potency (Tov112D)

C=C1Cc2c(Cl)cc3[nH]c4c5c3c2[C@@]2(O)[C@@H]1C[C@@H]2C(C)(C)O[C@H]5C1CC[C@@]2(O)[C@@]35O[C@@H]3[C@H]3OC(C)(C)[C@H]3O[C@H]5CC[C@]2(C)[C@@]41C (stereo partly specified)
inactive: Potency (C33A) | Potency (CAOV3) | outcome (CASKI) | Potency (Es-2) | Potency (HeLa) | Potency (Hek293T) | Potency (JEG-3) | Potency (OV90) | Potency (PA-1) | Potency (Tov-21-G) | Potency (Tov112D)

Cc1ccc2[nH]c(=O)c(C3=NN(C(=O)CCC(=O)O)C(c4ccc(Br)cc4)C3)c(-c3ccccc3)c2c1 (stereo unspecified)
inactive: Potency (C33A) | Potency (CAOV3) | outcome (CASKI) | Potency (Es-2) | Potency (HeLa) | Potency (Hek293T) | Potency (JEG-3) | Potency (OV90) | Potency (PA-1) | Potency (Tov-21-G) | Potency (Tov112D)

C[C@]12CC/C(=N\OCC(=O)O)C=C1CC[C@@H]1[C@@H]2[C@@H](O)C[C@@]2(C)[C@H]1CC[C@]2(O)C(=O)CO
inactive: Potency (C33A) | Potency (CAOV3) | outcome (CASKI) | Potency (Es-2) | Potency (HeLa) | Potency (Hek293T) | Potency (JEG-3) | Potency (OV90) | Potency (PA-1) | Potency (Tov-21-G) | Potency (Tov112D)

C[C@@H]1CC[C@]2(C(=O)O[C@@H]3O[C@H](CO[C@@H]4O[C@H](CO)[C@@H](O)[C@H](O)[C@H]4O)[C@@H](O)[C@H](O)[C@H]3O)CC[C@]3(C)C(=CCC4[C@@]5(C)CC[C@H](O)[C@](C)(C(=O)O)C5CC[C@]43C)[C@@H]2[C@]1(C)O (stereo partly specified)
inactive: activity change, negative = cytotoxicity (C33A) -1.83% [at 11.6 µM] | activity change, negative = cytotoxicity (CAOV3) 5.32% [at 11.6 µM] | activity change, negative = cytotoxicity (CASKI) 3.63% [at 11.6 µM] | activity change, negative = cytotoxicity (Es-2) 6.01% [at 11.6 µM] | activity change, negative = cytotoxicity (HeLa) 4.82% [at 11.6 µM] | activity change, negative = cytotoxicity (Hek293T) 10.6% [at 11.6 µM] | activity change, negative = cytotoxicity (JEG-3) 0.0588% [at 11.6 µM] | activity change, negative = cytotoxicity (OV90) 16.5% [at 11.6 µM] | activity change, negative = cytotoxicity (PA-1) 3.28% [at 11.6 µM] | activity change, negative = cytotoxicity (Tov-21-G) 4.06% [at 11.6 µM] | activity change, negative = cytotoxicity (Tov112D) -2.64% [at 11.6 µM]
